AMA1 RON2 block: AMA1-RON2 (P. falciparum) interaction inhibition; AlphaScreen AMA1-biotinylated RON2 peptide binding; Potency, µM (doses to about 58.2 µM), for inactives: at the highest dose activity change, negative = inhibition, actives largely listed as inhibitors; 0.2% of 360,000 active;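 further: 0% = vehicle wells and -100% = peptide control; nearly all actives have a fitted effect of over 45% in size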
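AMA1 (3D7) with his tag at 25 nM final met compounds first, then biotinylated RON2 peptide at 25 nM; detection used donor plus acceptor beads, 10 µg/mL apiece, read by AlphaScreen after 30 min at room temperature.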
LmPK inh: blocks Leishmania mexicana pyruvate kinase activity; Q27686; purified LmPK, Kinase-Glo ATP luminescence, 1 h; Potency, µM (titrated, usually from 57.5 µM), without a hit: top-dose activity change, negative = inhibition, most hits filed as inhibitors; 0.37% of 290,000 active
Target sequence (Q27686 whole entry, looked up): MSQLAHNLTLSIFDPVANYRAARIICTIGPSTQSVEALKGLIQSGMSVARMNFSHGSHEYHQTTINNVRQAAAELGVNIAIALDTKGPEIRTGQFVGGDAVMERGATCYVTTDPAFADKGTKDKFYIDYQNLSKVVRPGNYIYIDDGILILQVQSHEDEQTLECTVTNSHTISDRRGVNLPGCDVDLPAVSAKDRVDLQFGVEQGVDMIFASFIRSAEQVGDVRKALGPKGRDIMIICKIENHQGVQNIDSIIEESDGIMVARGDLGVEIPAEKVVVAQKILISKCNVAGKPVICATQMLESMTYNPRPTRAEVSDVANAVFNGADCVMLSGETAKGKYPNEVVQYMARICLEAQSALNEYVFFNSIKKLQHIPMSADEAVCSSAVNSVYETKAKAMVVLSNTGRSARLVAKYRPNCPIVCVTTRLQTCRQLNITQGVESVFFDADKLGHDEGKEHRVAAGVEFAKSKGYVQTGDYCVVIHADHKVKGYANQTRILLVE
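Pyruvate kinase activity monitored as ATP production (luciferase luminescence). Conditions: 0.1 nM enzyme, 0.5 mM PEP, 0.1 mM ADP, 1 h, RT; normalized against uninhibited and no-enzyme wells.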
TbPYK inhibitor: T. brucei pyruvate kinase inhibition. Q57TT1. Potency, µM (titrated, usually from 76.8 µM), for inactives: at the top dose activity, negative = inhibition, hits mostly inhibitors. AID 624173. 0.12% of 410,000 active. TbPYK enzyme, Kinase-Glo Plus ATP luminescence, 45 min; further: nearly all actives have a fitted effect of over 50% in size
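Glycolytic pyruvate kinase of T. brucei was incubated with substrate, test compound and 130 uM ADP for 45 minutes at room temperature. Luminescent Kinase-Glo Plus signal was measured after 10 minutes.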
RE007 growth inh: less growth of the S. pombe RE007 Vpr strain; AID 651644; S. pombe RE007 Vpr strain, BacTiter-Glo ATP luminescence, 24 h; Potency, µM (series often up to 92.2 µM), for inactives: at the highest dose activity change, negative = less growth, most hits filed as inhibitors; 0.21% of 360,000 active; active means well fitted falling curve with a large enough effect; inconclusive means small, poorly fitted or top-dose-only effect; inactive means no such curve, though single readings can be large or run the other way; further: nearly all actives have a fitted effect of over 50% in size
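Fission yeast strain RE007, carrying one chromosomally integrated HIV-1 vpr copy, was seeded at OD 0.01 in PMG+AL medium with 23 nL pinned compound. After 24 h at 30 °C and 99% humidity, viability was read by BacTiter-Glo luminescence.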
The depositor's hits bear a star; ? = inconclusive; / = not tested or not shown; [ ] = remark or other dose. The list is not random: actives were taken first. Their share in the collection is about 0.68%. Unless noted, the call rests on the fitted dose curve; in most records, active means well fitted curve in the direction sought with a large enough effect; inconclusive means small, poorly fitted or top-dose-only effect, or another doubt; inactive means no such curve, though single readings can be large; an effect the other way counts as inactive or inconclusive. Unless noted, on the % scale 0 is the no-effect control and ±100 the full control effect; potency means the concentration at half of the fitted maximal effect.

SMILES | AMA1 RON2 block | LmPK inh | TbPYK inhibitor | RE007 growth inh
Brc1ccc(-c2noc(-c3ccccn3)n2)o1 | 8% | ? | -15% | ?
O=C(Nc1ccccc1)OCCNC1CCCCC1 | 5% | / | 0% | -1%
COc1cc(C(CCN2CCCC(C)C2)c2c(OC)cc(OC)c3c2OC(=O)CC3c2ccc(N(C)C)cc2)cc(OC)c1OC (stereo not given) | 20µM* | 1% | -14% | 0%
CCC1(C)N=C(c2ccc3c(c2)OCO3)CC(c2ccccc2O)N1 (stereo not given) | -3% | 10µM* | -9% | -1%
CC(C)Oc1ccc(/C(O)=C2/C(=O)C(=O)N(CCN3CCOCC3)C2c2ccccc2)cc1 (stereo not given) | 0% | -1% | 8% | 1%
Cc1ccccc1NC1=C/C(=N\S(=O)(=O)c2cccs2)c2ccccc2C1=O | 8.9µM* | ? | -13% | ?
COC(=O)c1ccc(/C=N/NC(=O)CNc2cccc(C)c2)cc1 | 13% | 7% | -2% | -11%
Cc1cccnc1Nc1nc(-c2ccccc2)cs1 | 0% | -14% | -12% | ?
CCC(CC)C(=O)Nc1cc(NC(=O)C(CC)CC)cc(C(=O)O)c1 | 16% | 2% | 2% | 0%
CCOc1ccc(NC(=O)Nc2ccccc2SC)cc1 | -2% | 7.9µM* | -9% | -7%
CCCCn1c(-c2csc3c2CCCC3)n[nH]c1=S | 12% | 13µM* | ? | 2%
CN(C)c1ccc2nc3ccc(=O)cc-3sc2c1 | ? | / | ? | 45µM*
CCN(CC(=O)Nc1cc(S(=O)(=O)N2CCCCC2)ccc1Cl)Cc1ccccc1 | -3% | / | -8% | 9%
Cc1ccsc1/C=C1\CCc2ccccc2C1=O | 1% | ? | ? | 13µM*
CN(C)c1ccc(/C=C/c2ccc3c4ccccc4ccc3[n+]2-c2ccccc2)cc1 | 11µM* | 1% | ? | 28µM*
CN(CCCS(=O)(=O)[O-])c1ccc(/C=C/c2ccc3ccccc3[n+]2C)cc1 | -1% | -5% | -11% | -24%
Cc1cccc(N2C(=O)CC(Sc3nnc(C)s3)C2=O)c1 (stereo not given) | -1% | 3% | -12% | 35µM*
Cc1cccc(/C(N)=N/OC(=O)c2ccc(Cl)cc2Cl)c1 | 0% | 7.9µM* | ? | -15%
Cc1cccnc1Nc1nc(-c2ccccn2)cs1 | -89% | -5% | -8% | 40µM*
O=C(/C=C\Nc1cccc(F)c1)c1ccc2c(c1)OCO2 | 0% | 13µM* | -4% | ?
Cn1c(N2CCCC2)nc2c1c(=O)n(Cc1cccc(F)c1)c(=O)n2C | -1% | 6% | 2% | 4%
CCCCN=C1NN=C(c2ccc3c(c2)OCCO3)CS1 | 58% | -3%[11.5 µM] | ? | -13%
CC(C)c1cc2c(c(O)c1O)[C@@]13CCCC(C)(C)C1CC2OC3=O (stereo not given in full) | -3% | 16µM* | ? | -11%
CCN(CC)c1ccc2cc(-c3nc4ccccc4[nH]3)c(=O)oc2c1 | 88% | -4% | -7% | -5%
O=C(Nc1cccn(Cc2ccc(F)cc2)c1=O)NC1CCCCC1 | -8% | 1% | -2% | 0%
SMILES | AMA1 RON2 block | LmPK inh | TbPYK inhibitor | RE007 growth inh
O=C(CCN1Cc2ccccc2C1)c1ccc2c(c1)OCCO2 | 3% | 0% | ? | ?
CCN(CC)c1ccc2nc3c(=O)n(C)c(=O)n(C)c3nc2c1 | / | / | 1% | /
O=C(CCNc1ccccc1)c1ccc2c(c1)OCO2 | 3% | -13% | 3% | 32µM*
CC(C)Cn1c(C23CC4CC(CC(C4)C2)C3)n[nH]c1=S | 61% | 25µM* | ? | -11%
CCCN1CCN(C(=O)CCCn2c(C)c3cnn(-c4ccccc4)c(=O)c3c2C)CC1 | -7% | 6% | -1% | 0%
N/C(=N\OC(=O)c1ccc(F)cc1)c1ccccc1 | 31% | 7.9µM* | ? | ?
O=C(Nc1ccc(Cl)cc1)C(Cl)C(=O)c1ccccc1 (stereo not given) | 2% | -1% | ? | 11µM*
O=C(O)CSc1cc(NS(=O)(=O)c2ccc(Br)cc2)c2ccccc2c1O | -21% | 3.5µM* | ? | -9%
O=C1CC(N2CCC(c3nc4ccccc4[nH]3)CC2)C(=O)N1c1cccc(F)c1 (stereo not given) | -2% | -2% | -1% | 40µM*
CC(C)Cn1c(-c2ccc(Br)o2)n[nH]c1=S | 36% | ? | 4µM* | -2%
CCOc1cc(/C=N/Nc2nncc(-c3ccccc3)n2)ccc1O | 23% | 2% | -9% | 0%
O=C(Nc1ccc(Cl)cc1)C1(S(=O)(=O)c2ccccc2)CC1 | 3% | / | -9% | -11%
Cc1ccc(C)c(Cn2nc(-c3ccccc3)ccc2=O)c1 | 5% | -2% | 0% | -9%
CN(C)c1ccc(N=Nc2ccccc2C(=O)OCC(=O)N(C)C2CCCCC2)cc1 | -13% | -1% | -17% | 8%
O=S(=O)(c1cccc2ccccc12)N1CCC2CC1c1cc(-c3ccc(F)cc3)ccc12 (stereo not given) | 21% | / | -11% | 3%
COc1cc(OC)c2c(c1C(CCN1CCOCC1)c1ccc(N(C)C)cc1)OC(=O)CC2c1ccc(N(C)C)cc1 (stereo not given) | 14µM* | 5% | -7% | 4%
O=c1oc2cc(O)c(Cl)cc2c2ccccc12 | 2% | -6% | -12% | 25%
CN(C)c1ccc(N=Nc2ccccc2C(=O)OCC(=O)NCC2CCCCC2)cc1 | 11µM* | -1% | -5% | 8%
CN(C)c1cc2c3ccccc3n(C)c2cc1N | 3.5µM* | / | -9% | ?
O=C(CCCSc1nc(-c2ccco2)cc(C(F)(F)F)n1)NCc1cccs1 | 11% | 0% | -9% | 17%
CC1=CC(=O)C(Sc2ccc(C)cc2)=CC1=O | 13µM* | / | 7.1µM* | 22µM*
COc1cc2nc(/C=C/c3ccc(N(C)C)cc3)sc2cc1SC | 18µM* | -4% | -8% | 6%
O=C(Nc1ccc(F)cc1F)c1ccc2ncsc2c1 | -2% | -2% | -3% | 1%
O=C(O)c1ccc(-c2sc(Nc3ccccc3)n[n+]2-c2ccccc2)cc1 | -7% | 2% | -5% | 5%
COc1ccc2nc(NC(=O)c3nc(SCc4cccc(C)c4)ncc3Cl)sc2c1 | / | / | -4% | /
CCOC(=O)C1=CC[C@@H](c2ccccc2)N(S(=O)(=O)c2ccc(C)cc2)[C@H]1c1ccccc1C | 2% | / | 4% | 1%
O=C(c1ccc(-c2cccc(C(F)(F)F)c2)o1)N1CCCCCCC1 | -21% | / | -8% | -16%
COC(=O)c1ccc(N2C(=O)CC(N(C)CCc3ccc(OC)c(OC)c3)C2=O)cc1 (stereo not given) | 1% | 0% | -16% | 7.9µM*
O=C(c1ccccc1)C1CC1c1ccccc1 (stereo not given) | 22% | / | 3% | 18µM*

Screens as filed in PubChem.
